Source: PubChem BioAssay
PAX8 reporter = inhibitors of PAX8 transcriptional activity in RMG-I cells; RMG-I TPO-luciferase reporter, SteadyGlo, 24 h; 1.2% of 360,000 active; inhibition, % at 12.6 µM;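 active means mean replicate inhibition at least 60% with every replicate also reaching 60%; inconclusive means only one of the two criteria is met; inactive means mean below 60% and not all replicates reaching 60%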;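 further: luciferase light reporting Pax8 driven TPO promoter activity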
HIV Env fusion = HIV envelope-mediated fusion inhibition | 1.1% of 360,000 active | AID 651610 | inhibition, % at 12.3 µM | HeLa-JRFL Env/CEM21 cell fusion, luciferase;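 active means mean replicate inhibition score of at least 50 and every replicate individually at or above 50; inconclusive means only one of the two criteria met; inactive means mean below 50 and not all replicates reaching 50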
F508del corr = correctors of CFTR F508del function in bronchial epithelial cells | AID 720511 | CFBE cells, YFP halide quenching; stimulated with forskolin plus potentiator P3; % fluorescence drop versus neutral controls | activity (quench increase), % at 7.58 µM | 0.36% of 350,000 active;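 active means mean added fluorescence quench of at least 8% versus neutral control, with both replicates also reaching 8%; inconclusive means only one of the mean or replicate conditions met; inactive means mean below 8% and not both replicates reaching 8%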;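 further: cells transiently co-express mutant CFTR-F508del with the halide-sensitive YFP; corrector assay measuring rescue of mutant channel to the surface after 24 h compound exposure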
EWS-Fli block = EWS/Fli transcriptional activity inhibition; A673 NR0B1-luciferase reporter, viability-normalised; inhibition, % at 12.6 µM; 0.67% of 350,000 active;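 active means mean inhibition of at least 50% after viability correction, with every replicate also passing that limit; inconclusive means mean reaches 50% but only one of two replicates passes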;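 further: firefly luciferase signal divided by Alamar Blue viability fluorescence both relative to DMSO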
GAA850 FXN act = frataxin GAA850 promoter activation | HEK293 lucGAA850 FXN promoter luciferase reporter, 24 h; percent of 10 µM SAHA response | activation, % at 6 µM | 0.56% of 360,000 active | AID 540364;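 active means activation above the average of all compounds screened plus 3 SD, cutoff fixed separately per campaign, cut at about 7.5% in these data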
Hits are given with their value; n = inactive; u = inconclusive; x = not tested or not shown; ! = not active in a repeat; [ ] = another dose, or the depositor's remark. A selection: hits, their analogues and other compounds. The true share with any hit is near 2.5%.

SMILES	PAX8 reporter	HIV Env fusion	F508del corr	EWS-Fli block	GAA850 FXN act
CN(C)c1ccc(-c2noc(C3CCN(S(=O)(=O)c4cccc(Cl)c4)CC3)n2)cc1	x	56.4	x	x	n
COc1ccc(OC)c(N(CC(=O)NCCSC2CCCCC2)S(=O)(=O)c2ccccc2)c1	n	58.5	n	x	n
C[C@H]1CNC(=O)c2c(C(=O)N3CCN(C(=O)OC(C)(C)C)CC3)ncn21	n	72	n	n	x
COc1ccc(C2C(C#N)=C(C)NC3=C2C(=O)c2ccccc23)cc1 (centres undefined)	x	n	x	x	n
Cc1ccc(-c2ccc([C@@H]3[C@H](CO)N4CCCCN(C(=O)Nc5cccc(F)c5)C[C@@H]34)cc2)cc1	81.4	x	n	n	x
CC(=O)c1cccc(NC(=O)Nc2ccc(C(=O)N3CCOCC3)cc2)c1	x	63	x	x	n
COc1ccc2c3c([nH]c2c1)[C@H](CO)N(C(=O)C1CCCCC1)CC31CN(Cc2nccs2)C1	x	x	n	n	x
C[C@@H]1CN([C@H](C)CO)C(=O)c2cccc(NS(=O)(=O)c3cccs3)c2O[C@@H]1CN(C)S(C)(=O)=O	x	n	n	n	x
C[C@H]1CN([C@@H](C)CO)C(=O)Cc2cc(NC(=O)Nc3ccc(F)cc3)ccc2O[C@H]1CN(C)Cc1ccc(Cl)c(Cl)c1	110.5	n	n	n	x
Cn1c(SCc2nc(-c3ccccc3)no2)nnc1-c1cccs1	n	n	x	x	n
CC1CC(C)CN(S(=O)(=O)c2ccc(Oc3ccc([N+](=O)[O-])cc3)cc2)C1 (centres undefined)	x	56	x	x	n
C[C@@H]1CN([C@@H](C)CO)S(=O)(=O)c2ccc(-c3ccc(C#N)cc3)cc2O[C@H]1CN(C)Cc1cccc(F)c1	n	n	8.0	n	x
CC=Cc1ccc2n(c1=O)C[C@H]1[C@H](CO)[C@@H](C(=O)NC3CCC3)[C@@H]2N1C(=O)c1ccccn1 (mixture of isomers)	x	n	x	n	x
O=C(Nc1ccc(F)cc1)N[C@H]1CC[C@@H](CCn2cc(-c3ccccc3F)nn2)O[C@H]1CO	x	n	n	n	x
N#Cc1cc2cc3c(cc2nc1SCC(=O)N1CCOCC1)OCCO3	n	n	n	57	n
O=C(Nc1ccccc1)C1Cc2c(-c3ccc(Cl)cc3)ccnc2O1 (centres undefined)	n	n	n	n	n
O=C(CCC1CCCCC1)Nc1ccccc1O	n	n	x	x	n
O=S(=O)(c1ccc(Br)cc1)N1CCCc2ccccc21	n	n	11	n	n
C[C@@H]1CN([C@@H](C)CO)C(=O)Cc2cc(NC(=O)Nc3ccc(F)cc3)ccc2O[C@H]1CN(C)CC1CCCCC1	82	n	n	n	x
COc1ccc(/C=N/Nc2cc(C)nc3ccc(OC)cc23)c(OC)c1	87	n	n	66	n
COc1ccc(CN(C)C[C@H]2Oc3ccc(NC(=O)Cn4cnnn4)cc3C(=O)N([C@@H](C)CO)C[C@@H]2C)cc1	n	n	n	x	x
COc1ccc(OCc2n(CC(=O)OC3CC(C)CCC3C(C)C)c3ccccc3[n+]2C)cc1 (centres undefined)	99	87	n	53	n
COCC(=O)N1CCC2(CC1)CN(Cc1ccc3c(c1)OCO3)[C@H](CO)c1c2c2ccc(OC)cc2n1C	x	x	n	n	x
COc1ccc(-c2cc(C)no2)cc1S(=O)(=O)N(C)c1cccc(C)c1	n	n	n	x	n
CCN(C[C@H]1N[C@@](C)(C(=O)OC)[C@H]2C(=O)N(Cc3ccccc3)C(=O)[C@@H]12)C(=O)COC	n	n	n	n	n
CCN(CC(=O)Nc1c(F)cccc1F)C(=O)C1CC1	n	x	8.4	n	n
Cc1ccc(S(=O)(=O)N2CCN(CC(=O)Nc3ccc(N4CCOCC4)cc3)CC2)cc1C	74	x	n	n	n
COc1ccc(-c2oc3ccccc3c(=O)c2OC(=O)c2ccc(C)cc2)cc1	x	x	x	x	n
O=C(NCC[C@H]1CC[C@H](NC(=O)C2CCCC2)[C@H](CO)O1)c1ccc(F)cc1	n	n	n	n	x
COc1cccc(S(=O)(=O)N(C)C[C@@H]2Oc3ncc(-c4cccc(C(=O)N(C)C)c4)cc3C(=O)N([C@@H](C)CO)C[C@@H]2C)c1	x	n	n	n	x
